The entries come from a sample that favours hits as a whole.
Shiga toxin inh: Shiga toxin inhibition | Vero cells, Shiga toxin protein synthesis inhibition reporter | inhibition, % at 38.7 µM | 290,000 compounds, 9.2% hits; in the data active = inhibition mostly above about 28%, no sharp cut-off; inactive = mostly below about 43%; also: 0% is about no effect
RE007 growth inh: less growth of the S. pombe RE007 Vpr strain; S. pombe RE007 Vpr strain, BacTiter-Glo ATP luminescence, 24 h; Potency, µM (top dose mostly 92.2 µM), for the others: at the highest dose activity change, negative = less growth, usual class: inhibitors; 360,000 compounds, 0.21% hits; AID 651644; active = well fitted falling curve with a large enough effect; inconclusive = small, poorly fitted or top-dose-only effect; inactive = no such curve, though single readings can be large or run the other way; also: potency is read from the fitted curve at half-maximal effect; % is scaled to controls: 0 for no effect and ±100 for the full control effect; nearly all actives have a fitted effect of over 50% in size
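Fission yeast strain RE007, carrying one chromosomally integrated HIV-1 vpr copy, was seeded at OD 0.01 in PMG+AL medium with 23 nL pinned compound. After 24 h at 30 °C and 99% humidity, viability was read by BacTiter-Glo luminescence.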
LmPK inh: inhibitors of Leishmania mexicana pyruvate kinase; 290,000 compounds, 0.37% hits; Q27686; purified LmPK, Kinase-Glo ATP luminescence, 1 h; AID 1721; Potency, µM (highest dose often 57.5 µM), for inactives: at the highest dose activity change, negative = inhibition, usual class: inhibitors; also: potency is read from the fitted curve at half-maximal effect; % is scaled to controls: 0 for no effect and ±100 for the full control effect
Target sequence (Q27686 whole entry, looked up): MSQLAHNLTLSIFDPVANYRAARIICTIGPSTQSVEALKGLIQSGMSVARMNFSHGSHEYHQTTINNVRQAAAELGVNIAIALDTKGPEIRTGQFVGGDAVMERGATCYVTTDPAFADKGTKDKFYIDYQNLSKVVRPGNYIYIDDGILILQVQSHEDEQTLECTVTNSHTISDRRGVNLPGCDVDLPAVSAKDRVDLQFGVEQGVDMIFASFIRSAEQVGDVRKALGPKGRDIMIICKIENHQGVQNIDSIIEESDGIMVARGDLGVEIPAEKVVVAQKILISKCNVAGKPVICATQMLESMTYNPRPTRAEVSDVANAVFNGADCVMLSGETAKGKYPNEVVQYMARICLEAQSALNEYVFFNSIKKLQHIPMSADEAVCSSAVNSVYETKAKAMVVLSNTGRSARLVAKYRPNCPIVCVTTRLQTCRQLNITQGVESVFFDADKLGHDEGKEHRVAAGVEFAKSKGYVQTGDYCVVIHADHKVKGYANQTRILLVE
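In 50 mM imidazole pH 7.2 with 7 mM MgCl2, LmPK (0.1 nM) turned over PEP (0.5 mM) and ADP (0.1 mM) for 1 h at room temperature. Luciferase read-out of ATP.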
TbPYK inhibitor: T. brucei pyruvate kinase inhibition. Q57TT1. TbPYK enzyme, Kinase-Glo Plus ATP luminescence, 45 min. Potency, µM (top dose mostly 76.8 µM), without a hit: at the top dose activity, negative = inhibition, usual class: inhibitors. 410,000 compounds, 0.12% hits. AID 624173; also: potency is read from the fitted curve at half-maximal effect; % is scaled to controls: 0 for no effect and ±100 for the full control effect; nearly all actives have a fitted effect of over 50% in size
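In this concentration-response screen, enzyme-free wells defined baseline while DMSO plates tracked drift. Each reaction combined TbPYK, substrate, compound and 130 uM ADP for 45 min at room temperature. Kinase-Glo Plus luminescence gave the signal.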
CHX counter: counter-screen for Shiga toxin inhibitors: cycloheximide protein synthesis inhibition; cell reporter, cycloheximide protein synthesis inhibition counterscreen; max response, %; 300,000 compounds, 12% hits; in the data active = max response mostly above about 13%, no sharp cut-off; inactive = mostly below about 14%; also: read at 38.3 µM for the half of the compounds with a filed dose; 0% is about no effect
FBPA Giardia inh: blocks Giardia fructose-bisphosphate aldolase activity; purified Giardia FBPA; Potency, µM (series often up to 59.6 µM), inactives show at the top dose activity, negative = inhibition, usual class: inhibitors; 290,000 compounds, 0.71% hits; AID 2451; also: potency is read from the fitted curve at half-maximal effect; % is scaled to controls: 0 for no effect and ±100 for the full control effect; nearly all actives have a fitted effect of over 55% in size
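Giardia FBPA (40 nM reagent) was preincubated 10 min at RT with compound (up to 57.5 uM final), then substrate plus GAPDH/TPI/NAD/arsenate coupling system with diaphorase/resazurin was added; resorufin fluorescence (525/598 nm) was read after 20 min.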
* hit, by the source's call; ? = inconclusive; . = not tested or not shown; [ ] = remark or other dose. Unless noted, calls follow the shape of the dose curve; as a rule, active = well fitted curve in the direction sought with a large enough effect; inconclusive = small, poorly fitted or top-dose-only effect, or another doubt; inactive = no such curve, though single readings can be large; an effect the other way counts as inactive or inconclusive.

SMILES	Shiga toxin inh	RE007 growth inh	LmPK inh	TbPYK inhibitor	CHX counter	FBPA Giardia inh
O=C(NCCc1c[nH]c2ccccc12)c1ccccc1O	29*	.	.	.	38*	-9%
COc1ccc(C=NCCCN2CCOCC2)cc1	19	-12%	0%	2%	11	1%
Cc1ccc(N2CC(NC(=O)c3ccc(S(=O)(=O)N4CCCC4)cc3)CC2=O)cc1 (centres undefined)	.	.	.	-3%	.	.
O=C(c1cc(-c2ccc(Cl)c(Cl)c2)on1)N1CCOCC1	45*	-3%	-1%	-3%	17*	-1%
CCC1CCCCN1CC(=O)N1CCCc2c1c(=O)oc1ccc(OCc3ccccc3)cc21 (centres undefined)	.	.	.	-2%	.	.
Cc1cccc(NC(=S)NC(=O)CCc2ccccc2)c1	72*	?	0%	-6%	18*	1%
Cc1ccc(-c2cc(-c3cccs3)[nH]n2)c(O)c1	72*	-21%	-1%	2%	41*	0%
O=C(N/N=C/c1cc([N+](=O)[O-])ccc1O)c1c[nH]c2ccccc12	11	3%	4%	7%	-3	9%
O=C1NC(c2cc(Cl)cc([N+](=O)[O-])c2O)Nc2ccccc21 (centres undefined)	17	3%	-15%	1%	10	9%
FC(F)(F)C(F)(F)C(F)(F)C(F)(F)C(F)(F)F	.	.	.	-1%	.	.
Cc1ccc(NC(=O)CSc2ccc(C(N)=O)cc2[N+](=O)[O-])cc1	43*	0%	-1%	-5%	27	0%
COc1ccc(C2=NN(C(C)=O)C(c3cccs3)C2)cc1OC (centres undefined)	35*	-7%	-5%	0%	22*	3%
O=C(NC(CC(=O)N1CCCC(C(F)(F)F)C1)c1ccccc1)c1ccccc1Cl (centres undefined)	-20	1%	-9%	11%	-11	.
COc1ccc(C2c3c(n(C)c4ccccc34)C(=O)N2CC(=O)Nc2ccc(Cl)cc2)cc1 (centres undefined)	.	.	.	5%[15.4 µM]	.	.
O=C(Cc1ccc(Br)cc1)Nc1nc2ccccc2[nH]1	22	1%	-2%	-1%	14*	1%
Cc1ccc(C(CNS(=O)(=O)c2ccc(Cl)cc2)N2CCN(C)CC2)cc1 (centres undefined)	.	-24%	.	-6%	.	.
O=C(/C=C/c1ccc2c(c1)OCCCO2)c1ccccc1O	171*	-6%	?	-10%	78*	2%
CCc1ccc(C(=O)COC(=O)[C@@H](NC(N)=O)[C@@H](C)CC)cc1	77*	25%	2%	-5%	22*	3%
CCc1c(C)sc2c1CCN(Cc1ccccc1F)C2c1ccccc1 (centres undefined)	.	.	.	1%	.	.
Nc1nc(-c2ccco2)cs1	21	2%	0%	-3%	0	?
Cc1cccc(C)c1N1CCN(C(=O)Nc2ccc3c(c2)OCCO3)CC1	56*	12%	12%	-12%	45*	-4%
CCOC(=O)C1=NO[C@@]2(C=C(Br)C3(OCCCO3)[C@H]3O[C@H]32)C1	.	.	.	.	.	1%[12.9 µM]
Nc1ncc2c(n1)-c1ccccc1CC2	33	-8%	7%	-9%	13	0%
COc1ccccc1NC(=O)C1=C(C)Nc2nc(SCc3ccccc3)nn2C1c1cccc(O)c1 (centres undefined)	.	.	.	5%	.	.
C/C(=N\NC(=O)c1cccc([N+](=O)[O-])c1)c1ccncc1	27	1%	2%	5%	10	-3%
SMILES	Shiga toxin inh	RE007 growth inh	LmPK inh	TbPYK inhibitor	CHX counter	FBPA Giardia inh
CSc1ccc(CNC(=O)CN2C(=O)C3CCCCN3c3ccc(C(=O)N4CCCC4)cc32)cc1 (centres undefined)	.	.	.	12%	.	.
COc1ccc(-n2ccn(Cc3ccccc3C)c(=O)c2=O)cc1	.	.	.	4%	.	.
O=C(O)c1cccc(-n2cc(-c3cccc(C(F)(F)F)c3)cn2)c1	118*	.	2%	4%	54*	8%
CC(C)c1ccc(-c2nc3ccccc3s2)cc1	-12	-27%	?	-29%	-1	-9%
CC(C)Cn1c(SCC(=O)c2ccc(Cl)s2)nnc1-c1ccco1	72	-3%	0%	-6%	33*	1%
COc1ccc(CNCC(O)COc2ccc(C)cc2[N+](=O)[O-])cc1 (centres undefined)	69*	2%	2%	-2%	35*	-2%
O=C1CN=C(c2ccccc2)c2cc(Cl)ccc2N1Cc1ccc(Cl)cc1	.	.	.	4%	.	.
O=C(N=Nc1c(O)n(Cc2ccccc2)c2ccccc12)c1cc2ccccc2cc1O	22	4%	-2%	-5%	16*	?
CC(=O)N1CCc2cc(Br)cc(S(=O)(=O)CCC(=O)N3CCN(c4ccccc4Cl)CC3)c21	.	.	.	-10%	.	.
Cc1noc(C)c1-c1nc(CS(=O)(=O)c2ccc(Cl)cc2)no1	-6	10%	2%	-6%	-1	8%
COc1ccc(OCCCC(=O)OC(C)C(=O)Nc2cccc(C(C)=O)c2)cc1 (centres undefined)	-22	2%	-6%	4%	15*	.
Cc1ccc(CCC(=O)Nc2ccccc2F)s1	93*	-21%	?	-5%	32*	-5%
CCCNc1ccc(C(=O)OCC)cc1[N+](=O)[O-]	83*	-7%	5%	3%	52*	4%
COC(=O)c1ccc(C)c(NC(=O)C2COc3ccccc3O2)c1 (centres undefined)	-1	-3%	-1%	2%	-3	4%
COc1ccc(/C(C)=N/NC(=O)CNC(=O)C(c2ccccc2)c2ccccc2)c(OC)c1	-13	0%	11%	0%	-1	4%
COc1cc(C)ccc1OCc1cc(C(=O)NCCN2CCOCC2)no1	76*	3%	4%	-4%	67*	-6%
COc1cccc(CN2CCN(Cc3ccco3)CC2)c1	16	-13%	-4%	-7%	11	?
O=C1CSC(c2cccs2)N1c1ccccc1 (centres undefined)	-6	6%	-6%	-9%	-1	0%
Cc1nc(-c2cccs2)sc1C(=O)O	14	-17%	-9%	4%	7	10%
C=C(C)CSc1nnc(-c2ccccc2)n1N	75*	2%	-4%	-1%	24*	-7%
Cc1cc(OCC(=O)NC2CCCCC2)ccc1Cl	67*	2%	4%	-10%	30*	1%
Cc1ccc2nc(Cl)c3cc(C(=O)N(C)C4CCCCC4)sc3c2c1	.	.	.	0%	.	.
CC(=O)Nc1ccc(NC(=O)CSc2nnc(NC(=O)c3cccc(F)c3)s2)cc1	12	-7%	-7%	-10%	10	.
Cc1ccc(C)c(CNC(=O)CN2C(=O)CSc3ccc(S(=O)(=O)N(C)C)cc32)c1	.	.	.	-3%	.	.
CCN(CC)c1ccc(/C=N/NC(=O)OC(C)(C)C)cc1	85*	5%	6%	-1%	34*	0%
CCOc1cccc(C(=O)Nc2ccc3c(c2)OCCO3)c1	37	-11%	2%	-17%	36*	-2%
CN1C(C(=O)c2ccccc2)=C(NC(=O)c2ccccc2Br)c2ccccc2S1(=O)=O	.	.	.	0%	.	.
Fc1ccc(-c2csc(-c3ccncc3)n2)cc1	49*	-11%	-15%	0%	31*	3%
Cc1ccc(NC(=O)Nc2ncnc3nc[nH]c23)cc1	41*	-3%	-8%	-10%	22*	0%
Cc1cccc(NC(=O)[C@H](Cc2c[nH]c3ccccc23)NC(=O)[C@@H]2Cc3ccccc3CN2)c1	16	-26%	-6%	-1%	14*	?

Source: PubChem BioAssay (National Center for Advancing Translational Sciences (NCATS))
